PLK1 PBD inh – PLK1 (human) polo-box domain binding inhibition; Plk1 PBD binding of FITC phosphopeptide, fluorescence polarization; Potency, µM, inactives show max response, negative = inhibition, hits mostly inhibitors; 360,000 compounds, 2.8% hits; further: potency means the concentration at half of the fitted maximal effect; series mostly up to about 57 µM; on the % scale 0 is the no-effect control and ±100 the full control effect; nearly all actives have a fitted effect of over 65% in size
MBNL1 CUG block – inhibitors of human MBNL1 binding to CUG repeat RNA; Q9NR56; TR-FRET MBNL1-His/biotin-(CUG)12 binding, 665/545 ratio; Potency, µM (titrated, usually from 57.5 µM), for inactives: at the top dose activity change, negative = inhibition, actives largely listed as inhibitors; 280,000 compounds, 0.036% hits; AID 2675; active means well fitted inhibition curve with a large enough effect in the signal ratio, with a control signal flat, not every such curve was filed as active; inconclusive means small, poorly fitted or top-dose-only effect, or effect the other way, or a change in a side signal; inactive means no such curve, though single readings can be large or run the other way; the % refers to the signal ratio; further: potency means the concentration at half of the fitted maximal effect; on the % scale 0 is the no-effect control and ±100 the full control effect
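Inhibition of protein-RNA binding appears as loss of TR-FRET between terbium anti-His antibody on MBNL1-His and streptavidin-XL665 on biotin-(CUG)12. Activity is normalized to buffer-only and uninhibited-complex controls.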
CBFb-RUNX1 inh – blocks binding between human CBF-beta and RUNX1. Potency, µM (titrated, usually from 59.8 µM), without a hit: at the highest dose activity, negative = inhibition, actives largely listed as inhibitors. Q01196+Q13951. AID 1477. AlphaScreen CBFb-His/RUNX1-biotin binding, biochemical. 230,000 tested, under 10 active; further: % of control where 0% means no effect
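Compounds were screened at multiple concentrations against a preformed CBF-beta(His)/RUNX1(biotin) complex (30 nM of each) for 15 min at room temperature, followed by 90 min with nickel and streptavidin beads and AlphaScreen reading.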
KCNH2 3.1 inh – inhibitors of human KCNH2 3.1 potassium channel isoform | U2OS KCNH2 3.1, thallium flux FluxOr; stronger effect = lower value | activity change, % (tested at about 1.8 µM) | 340,000 compounds, 0.95% hits | AID 720553;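 active means maximum activity change below -70%; inconclusive means maximum activity change from -70% to -50%; inactive means maximum activity change above -50%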;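 further: thallium influx rate constant from kinetic fluorescence after stimulation buffer; on the % scale 0 is the no-effect control and ±100 the full control effect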
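Channel expression came from 3.1 mutant virus (1.77 x 10^8 /mL) applied to suspended U2OS cells for 4 h. Flux was tracked with FluxOr dye plus Red40 quencher, and kinetic rate constants normalized to controls.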
hERG WT inh – inhibitors of human wildtype KCNH2 potassium channel. Q12809. U2OS, BacMam KCNH2, thallium flux FluxOr; stronger effect = lower value. activity change, % at 1.84 µM. 340,000 compounds, 0.37% hits. AID 720551;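 active means maximum activity change below -70%; inconclusive means maximum activity change between -70% and -50%; inactive means maximum activity change above -50%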; further: on the % scale 0 is the no-effect control and ±100 the full control effect
Target sequence (Q12809 whole entry, looked up): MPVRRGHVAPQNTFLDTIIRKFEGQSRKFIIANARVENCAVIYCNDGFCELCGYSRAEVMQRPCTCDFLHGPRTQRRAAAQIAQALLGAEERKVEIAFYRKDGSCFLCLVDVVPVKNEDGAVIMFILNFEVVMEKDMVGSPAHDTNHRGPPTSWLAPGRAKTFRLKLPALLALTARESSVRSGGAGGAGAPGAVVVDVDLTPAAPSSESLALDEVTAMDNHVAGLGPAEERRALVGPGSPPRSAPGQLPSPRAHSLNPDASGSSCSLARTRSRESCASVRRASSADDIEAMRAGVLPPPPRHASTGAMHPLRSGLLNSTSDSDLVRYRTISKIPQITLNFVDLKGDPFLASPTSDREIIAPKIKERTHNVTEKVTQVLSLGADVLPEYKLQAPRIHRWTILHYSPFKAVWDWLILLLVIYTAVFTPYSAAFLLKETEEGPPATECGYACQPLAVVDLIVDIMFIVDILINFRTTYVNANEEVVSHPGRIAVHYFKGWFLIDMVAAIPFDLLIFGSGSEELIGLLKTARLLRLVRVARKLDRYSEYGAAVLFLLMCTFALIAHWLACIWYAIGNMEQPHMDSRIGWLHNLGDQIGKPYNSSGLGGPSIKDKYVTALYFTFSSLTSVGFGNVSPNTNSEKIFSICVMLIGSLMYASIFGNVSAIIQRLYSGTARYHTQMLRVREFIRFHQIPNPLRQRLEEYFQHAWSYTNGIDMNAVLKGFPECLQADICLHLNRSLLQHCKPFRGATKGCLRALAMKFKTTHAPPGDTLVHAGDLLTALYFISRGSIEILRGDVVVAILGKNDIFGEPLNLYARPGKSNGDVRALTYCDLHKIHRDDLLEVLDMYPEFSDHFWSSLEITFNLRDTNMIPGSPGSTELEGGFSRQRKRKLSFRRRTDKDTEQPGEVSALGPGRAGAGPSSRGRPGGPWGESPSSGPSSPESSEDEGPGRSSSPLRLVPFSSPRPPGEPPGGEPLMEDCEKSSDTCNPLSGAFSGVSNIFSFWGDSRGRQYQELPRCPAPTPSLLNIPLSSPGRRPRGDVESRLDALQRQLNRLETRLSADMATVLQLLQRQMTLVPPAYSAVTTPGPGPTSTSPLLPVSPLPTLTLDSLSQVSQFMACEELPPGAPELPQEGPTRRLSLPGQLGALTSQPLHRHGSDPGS
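U2OS cells were transduced with wild-type KCNH2 virus (2.03 x 10^8 / mL) for 4 h at room temperature, then cultured overnight at 37 C. Thallium flux was read with FluxOr dye. Rate constants were normalized to DMSO controls.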
VDR inh – inhibitors of human vitamin D receptor; AID 504847; Potency, µM, for inactives: max response, negative = inhibition, actives largely listed as inhibitors; VDR-SRC2-3 peptide fluorescence polarization, 2 h; P11473; 400,000 compounds, 0.93% hits; further: potency means the concentration at half of the fitted maximal effect; on the % scale 0 is the no-effect control and ±100 the full control effect
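Fluorescence polarization assay measuring small-molecule disruption of VDR binding to the coregulator peptide SRC2-3. Compounds were pin-transferred (23 nl) into the reagent mix and incubated 2 h at room temperature before reading.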
MBNL1 TRFRET – blocks human MBNL1 binding to CUG repeat RNA, TR-FRET validation; shares compounds with MBNL1 CUG block; TR-FRET MBNL1-His / biotin-(CUG)12 binding, 60 min; Potency, µM (series often up to 57.6 µM), for the others: at the top dose activity change, negative = inhibition, hits mostly inhibitors; 140 compounds, 50% hits
MBNL1-CUG Alpha – MBNL1-CUG RNA binding inhibition, AlphaScreen validation; shares compounds with MBNL1 CUG block; AlphaScreen MBNL1-His / biotin-(CUG)12 binding; Potency, µM (top dose mostly 57.7 µM), for the others: at the highest dose activity, negative = inhibition, most hits filed as inhibitors; 140 compounds, 30% hits; AID 493205
Menin-MLL HTRF – hit in HTRF counterscreen for MBNL1-poly(CUG) binding inhibitors | shares compounds with MBNL1 CUG block | His-Menin/biotin-MLL peptide TR-FRET counterscreen | Potency, µM (top dose mostly 57.6 µM), without a hit: at the highest dose activity, negative = inhibition, actives largely listed as inhibitors | 120 compounds, 20% hits | AID 651843
USP1 UbRho – validation of human USP1/UAF1 inhibitors; shares compounds with VDR inh; AID 540327; Potency, µM (highest dose often 56.8 µM), for the others: at the top dose activity change, negative = inhibition, usual class: inhibitors; Ub-Rhodamine cleavage, fluorescence kinetic read; 50 compounds, 50% hits
VDR inh confirm – confirmation of human vitamin D receptor inhibitors; shares compounds with VDR inh; VDR-coactivator inhibition assay, qHTS confirmation; Potency, µM, actives largely listed as inhibitors; 840 compounds, 89% hits; AID 602199; further: potency means the concentration at half of the fitted maximal effect
VDR FP fluor – confirmation of human VDR-coactivator binding inhibitors, fluorescein label; shares compounds with VDR inh; VDR-coactivator binding, fluorescein fluorescence polarization; Potency, µM (highest dose often 57.1 µM), for inactives: at the top dose activity change, negative = inhibition, most hits filed as inhibitors; 840 compounds, 48% hits; AID 602200; further: potency means the concentration at half of the fitted maximal effect
VDR bla – inhibits human VDR in beta-lactamase reporter cells; shares compounds with VDR inh; VDR beta-lactamase reporter cells, FRET ratio; cells co-treated with VDR agonist LG190178; Potency, µM (highest dose often 46.1 µM), inactives show at the top dose activity change, negative = inhibition, usual class: inhibitors; 840 compounds, 23% hits; AID 602202; further: potency means the concentration at half of the fitted maximal effect; on the % scale 0 is the no-effect control and ±100 the full control effect
VDR viability – counter-screen for vitamin D receptor inhibitors: cytotoxicity; shares compounds with VDR inh; cytotoxicity counter-screen, cell viability, qHTS; Potency, µM (highest dose often 48.3 µM), without a hit: at the top dose activity change, negative = cytotoxicity, usual class: cytotoxic; 840 compounds, 18% hits; AID 602204;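 further: potency means the concentration at half of the fitted maximal effect; plate controls were DMSO for no effect and high-concentration cycloheximide for full effect; nearly all actives have a fitted effect of over 75% in size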
TbPYK confirm – confirmation of Trypanosoma brucei pyruvate kinase inhibitors. Potency, µM (titrated, usually from 76.9 µM), without a hit: at the top dose activity change, negative = inhibition, most hits filed as inhibitors. shares compounds with PLK1 PBD inh. recombinant TbPYK, Kinase-Glo ATP luminescence. 890 compounds, 67% hits; further: potency means the concentration at half of the fitted maximal effect; on the % scale 0 is the no-effect control and ±100 the full control effect; nearly all actives have a fitted effect of over 70% in size
TbPYK orthogonal – TbPYK inhibition, orthogonal confirmation; Potency, µM (titrated, usually from 76.9 µM), without a hit: top-dose activity change, negative = inhibition, usual class: inhibitors; recombinant TbPYK, ADP-Glo luminescence, 60 min; 890 compounds, 62% hits; shares compounds with PLK1 PBD inh; further: potency means the concentration at half of the fitted maximal effect; on the % scale 0 is the no-effect control and ±100 the full control effect; nearly all actives have a fitted effect of over 75% in size
* = called active by the depositor; ? = inconclusive; / = not tested or not shown; ! = a repeat was not active; [ ] = dose if it differs, or a comment. In the library only some 3.8% were active in any assay of this set; here they are far more common. Unless noted, the call rests on the fitted dose curve; in most records, active means well fitted curve in the direction sought with a large enough effect; inconclusive means small, poorly fitted or top-dose-only effect, or another doubt; inactive means no such curve, though single readings can be large; an effect the other way counts as inactive or inconclusive.

SMILES | PLK1 PBD inh | MBNL1 CUG block | CBFb-RUNX1 inh | KCNH2 3.1 inh | hERG WT inh | VDR inh | MBNL1 TRFRET | MBNL1-CUG Alpha | Menin-MLL HTRF | VDR inh confirm | VDR FP fluor | VDR bla | VDR viability | others
O=C(O)[C@@H](c1ccccc1)N1Cc2ccccc2C1=O | -15% | 40µM* | 1% | 19 | 5 | -16% | 26µM* | 21µM* | -3% | / | / | / | /
COc1cc(OC)c(NC(=O)c2cc(C(C)=O)n3ccccc23)cc1Cl | / | / | / | / | / | 13% | / | / | / | / | / | / | /
O=C(NCc1ccc(Cl)cc1)c1cnccn1 | 0% | -18% | 2% | -8 | -3 | 8% | / | / | / | / | / | / | /
[O-]/[N+](=C\c1ccccc1)c1ccc(Br)cc1 | 15µM* | / | / | -19 | 16 | 25µM* | / | / | / | 3.8* | ? | 7% | 8%
Cc1cccc(C)c1OCCn1c(CCNC(=O)C2CCCCC2)nc2ccccc21 | / | / | / | / | / | 11% | / | / | / | / | / | / | /
CC(C)c1ccc(/C=c2\sc3nc(-c4ccncc4)nn3c2=O)cc1 | -30% | 1% | 2% | 2 | 1 | 22µM* | / | / | / | 2.7* | ? | -7% | 18%
O=C(NC1(O)C(=O)c2ccccc2C1=O)c1ccccc1 | -12% | / | 8% | -4 | 2 | ? | 21µM* | 13µM* | 1% | 1* | 1µM* | 6% | 12%
COC(=O)c1cccc(NC(=O)c2ccc[n+]([O-])c2)c1 | 2% | 40µM* | / | 17 | 7 | 0% | -24% | ? | 0% | / | / | / | /
CC(=O)C1=C(O)C(=O)N(Cc2cccnc2)C1c1ccccc1 (stereo unspecified) | 1% | 0% | 5% | -25 | 1 | 2% | / | / | / | / | / | / | /
CC1(C)CCC2=C(O1)c1ccccc1C(=O)C2=O | / | ? | ? | / | / | 8.9µM* | ? | 20µM* | / | 14* | 11µM* | ? | 24µM*! | USP1 UbRho=8.3µM*
O=C(NC1CCCCC1)c1ccccc1NC(=O)C1CC(=O)N(c2ccccc2)C1 (stereo unspecified) | -9% | 40µM* | -12% | 3 | 3 | 13% | -10% | -5% | 2% | / | / | / | /
O=C(N/N=C/c1ccc(N2CCOCC2)o1)c1cccc([N+](=O)[O-])c1 | ? | 28%[11.5 µM] | -7% | -10 | -2 | ? | / | / | / | / | / | / | / | TbPYK confirm=?;TbPYK orthogonal=32µM*
CCOc1ccc(NC(=O)CC2C(=O)N(c3ccc(F)cc3)C(=O)N2CCc2sccc2C)cc1 (stereo unspecified) | / | / | / | / | / | -9% | / | / | / | / | / | / | /
O=C(CCO)c1ccc(O)cc1 | -1% | 25µM* | / | -2 | -9 | -13% | ? | ? | 0% | / | / | / | /
COc1ccc(NC(=O)CCN2C(=O)C3C4CCC(C4)C3C2=O)cc1 (stereo unspecified) | 0% | ? | 6% | 6 | 1 | -22% | / | / | / | / | / | / | /
CCn1c(CSc2nnc(-c3ccncc3)n2CCOC)nc2cc(C(=O)O)ccc21 | -7% | 5% | 9% | -19 | 0 | 13µM* | / | / | / | 21* | 22% | 5% | 19%
Nc1ccc2c(c1)C(=O)C(=O)c1ccccc1-2 | 1.5µM* | ? | -3% | -8 | -5 | 20µM* | ? | 6.5µM* | 87% | 6.7* | ? | 4.1µM* | 2.9µM* | TbPYK confirm=14µM*;TbPYK orthogonal=?
CNC(=O)c1nnsc1S(=O)c1ccc(Cl)cc1 (stereo unspecified) | 0.95µM* | -4% | -7% | -1 | -8 | 5.6µM* | / | / | / | 3.8* | 4.5µM* | 16µM* | ?
COc1ccc(NC(=O)CN(C)C(=O)C23CC4CC(CC(C4)C2)C3)cc1 | -3% | -10% | / | -12 | -12 | 9% | / | / | / | / | / | / | /
COc1ccc(-c2nnc3ccc(SCC(=O)N4CCN(c5ccccc5)CC4)nn23)cc1 | -21% | / | / | -5 | 0 | -7% | / | / | / | / | / | / | / | TbPYK confirm=?;TbPYK orthogonal=?
CCc1ccc(-n2nc3cc(C)c(N)cc3n2)cc1 | ? | 17% | / | 0 | 4 | ? | / | / | / | 7.1* | 13µM* | 1% | 4%
CC1CCC(C(C)C)C(O)C1 (stereo unspecified) | / | / | ? | / | / | -2% | / | / | / | / | / | / | /
O=C(NCc1ccc(F)cc1)c1cnc(N2CCOCC2)c2ccccc12 | / | / | / | / | / | 18% | / | / | / | / | / | / | /
CC(C)c1ccc(N2C(=O)/C(=C/N(C)C)SC2=S)cc1 | -21% | ? | ? | 30 | 3 | -20% | / | / | / | / | / | / | /
O=c1[nH]c(CSc2nnc3ccccn23)nc2ccccc12 | -5% | -4% | 1% | 0 | 4 | 4% | / | / | / | / | / | / | /

High-throughput results deposited in PubChem by National Center for Advancing Translational Sciences (NCATS).
